Giardia killer – Giardia lamblia killing; Giardia lamblia trophozoite viability; activity change, % at 7.66 µM, hits read low; 340,000 compounds, 0.15% hits; in the data active = activity change below about -80%; inconclusive = between about -30% and that limit;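 note: parasites exposed to compound for two days anaerobically before the ATP read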
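Luminescent ATP signal served as the viability read-out, measured 15-30 min after adding ATP detection reagent to trophozoites that had been incubated with compounds for 48 hrs at 37 deg C anaerobically at 100 cells/well.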
TrxR1 substrate – substrates of rat thioredoxin reductase 1; Potency, µM (top dose mostly 114 µM); AID 588456; 390,000 compounds, 0.01% hits; purified TrxR1 substrate turnover, NADPH consumption readout; note: nearly all actives have a fitted effect of over 50% in size
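Rat TrxR1, dispensed at 90 nM, was prereduced with 400 uM NADPH (final) for 5 min at ~22 deg C, then incubated with compound 15 min before 400 uM selenite. A first-read NADPH fluorescence drop versus no-compound background flagged substrates.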
KAT2A inh – blocks human GCN5L2 histone acetyltransferase; GCN5L2 HAT assay, ThioGlo1 CoA-SH fluorescence; Q92830; AID 504327; 390,000 compounds, 0.21% hits; Potency, µM (doses to about 58.9 µM), most hits filed as inhibitors
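GCN5L2 (20 nM) in 50mM HEPES pH 7.5, 0.1mM EDTA, 0.01% Tween-20 preincubated 15 min with compounds at room temperature. Reaction started with H3(1-25) 75uM, acetyl-CoA 70uM, ThioGlo1 50uM; CoA-thiol fluorescence (Ex340/Em540) read at 0 and 20 min.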
TrxR1 inh – blocks rat thioredoxin reductase 1; 390,000 compounds, 1% hits; Potency, µM (top dose mostly 114 µM), most hits filed as inhibitors; AID 588453; recombinant rTrxR1, NADPH fluorescence consumption, selenite substrate; note: nearly all actives have a fitted effect of over 65% in size
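Rat TrxR1 (90 nM in the dispensed reagent) was pre-reduced with 400 uM NADPH for 5 min at room temperature, then incubated with compound for 15 min. After 400 uM selenite was added, NADPH fluorescence (Ex 340/Em 450 nm) was followed for 8 min.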
GALK inhibitor – inhibitors of human galactokinase; P51570; Purified GALK, Kinase-Glo residual ATP luminescence; Potency, µM (doses to about 57.5 µM), actives largely listed as inhibitors; 270,000 compounds, 0.007% hits; AID 1868
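Quantitative HTS: GALK 5 nM, ATP 35 uM, galactose 100 uM, 1 h room temperature, then luciferase-based ATP detection.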
Pin1 inh – human Pin1 inhibition. Q13526. 390,000 compounds, 0.009% hits. Pin1 FP peptide displacement, HiFluor488, 10 min. Potency, µM (top dose mostly 115 µM), usual class: inhibitors; active = well fitted inhibition curve with a large enough effect in the polarisation, with a control signal flat, not every such curve was filed as active; inconclusive = small, poorly fitted or top-dose-only effect, or effect the other way, or a change in a side signal; inactive = no such curve, though single readings can be large or run the other way; the % refers to the polarisation
Target sequence (Q13526 whole entry, looked up): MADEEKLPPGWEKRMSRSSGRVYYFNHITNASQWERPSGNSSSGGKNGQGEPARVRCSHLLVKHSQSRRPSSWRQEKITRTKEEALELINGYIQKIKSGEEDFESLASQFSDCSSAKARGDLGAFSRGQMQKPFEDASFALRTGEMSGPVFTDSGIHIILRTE
Of the large screens only hits and unclear results are named; the others gave an inactive call. This is a sample that favours compounds with a hit; in the whole collection about 1.3% have one here. Unless noted, calls come from the whole dose curve; as a rule, active = well fitted curve in the direction sought with a large enough effect; inconclusive = small, poorly fitted or top-dose-only effect, or another doubt; inactive = no such curve, though single readings can be large; an effect the other way counts as inactive or inconclusive.

Cc1cc(C(c2nnnn2Cc2ccccc2)N2CCOCC2)c(C)n1-c1ccc2c(c1)OCO2 (stereo not given)	TrxR1 inh 7.9µM
O=C(CN1CCN(S(=O)(=O)c2ccc(Cl)cc2)CC1)c1ccc(O)c(O)c1	KAT2A inh inconclusive, TrxR1 inh 25µM
CC1CCCCC1NC(=O)COC(=O)c1c2c(nc3ccccc13)/C(=C\c1ccco1)CC2 (stereo not given)	TrxR1 inh 14µM (no result: KAT2A inh, GALK inhibitor, Pin1 inh)
CSCCC(NC(C)=O)C(=O)Oc1ccc2c3c(c(=O)oc2c1)CCCC3 (stereo not given)	KAT2A inh inconclusive, TrxR1 inh 50µM
Cc1ccc(Sc2ccc([N+](=O)[O-])cc2[N+](=O)[O-])nc1	none
Cc1[nH]c(-c2ccco2)nc1C(=O)O	TrxR1 inh 18µM, Pin1 inh inconclusive
O=C(Cn1cc(CNC(=O)c2ccccc2)nn1)Nc1cc(C(F)(F)F)ccc1Cl	none (no result: Giardia killer, TrxR1 substrate, KAT2A inh, TrxR1 inh, GALK inhibitor)
Fc1cccc(Cl)c1CNc1ccc(N2CCCC2)cc1	TrxR1 inh 4µM
O=C1c2ccccc2C(=O)N1c1noc2ccccc12	none (no result: Giardia killer, TrxR1 substrate, KAT2A inh, TrxR1 inh, GALK inhibitor)
O=C(Nc1ccc2nc(-c3ccco3)c(-c3ccco3)nc2c1)N1CCCCCC1	KAT2A inh 14µM, TrxR1 inh 1.8µM, Pin1 inh inconclusive
O=S(=O)(c1ccccc1)N1CCN(c2nccc(-c3cccs3)n2)CC1	none (no result: Giardia killer, TrxR1 substrate, KAT2A inh, TrxR1 inh, GALK inhibitor)
Cc1ccc(Cn2cnc3c(cnn3C(C)(C)C)c2=O)cc1F	none (no result: Giardia killer, KAT2A inh, GALK inhibitor, Pin1 inh)
O=C(O)c1cccc(Cn2c(Cl)c(/C=N/NC(=O)c3cccc(O)c3)sc2=O)c1	none
CS(=O)(=O)N1CCN(c2ccccc2NC(=O)c2ccc([N+](=O)[O-])o2)CC1	Giardia killer -98.0
Nc1c(Cl)cc(C2=NCCn3c2c2ccc([N+](=O)[O-])cc2[n+]3[O-])cc1Cl	Giardia killer inconclusive (no result: GALK inhibitor)
Cc1nc([N+](=O)[O-])cn1CC(=O)c1ccc(F)cc1	Giardia killer inconclusive
COc1ccc(C2Nc3ccccc3C(=O)N2CCc2ccc(Cl)cc2Cl)cc1COc1ccc(NC(C)=O)cc1 (stereo not given)	none (no result: Giardia killer, TrxR1 substrate, KAT2A inh, TrxR1 inh, GALK inhibitor)
C=Cc1ccc(Cn2c(C(=O)O)c(CNCc3ccccc3)c3ccc(OC)cc32)cc1	KAT2A inh 32µM (no result: Giardia killer, GALK inhibitor)
CCOC(=O)C1CCN(C(=O)Nc2ccc3c(c2)nc(C)n3C)CC1	none
Cc1ccnc(SCc2cc(=O)c(OC(=O)c3ccc(S(=O)(=O)N(C)C)cc3)co2)n1	TrxR1 inh 10µM
Cc1c(P(=S)(c2ccccc2)c2ccccc2)c2ccccc2n1C/C=C/c1ccccc1	none (no result: Giardia killer, TrxR1 substrate, KAT2A inh, TrxR1 inh, GALK inhibitor)
Cc1cccc(C)c1NC(=O)c1ccc([N+](=O)[O-])s1	Giardia killer inconclusive
O=C1CCc2cc(S(=O)(=O)Nc3ccc(Cl)c(Cl)c3)ccc2N1	none (no result: Giardia killer, TrxR1 substrate, KAT2A inh, TrxR1 inh, GALK inhibitor)
COc1ccc(C2CC(c3ccccc3)Oc3cc(OC)ccc32)cc1 (stereo not given)	none (no result: KAT2A inh, GALK inhibitor)
CC(C)(C)OC(=O)NC(Cc1ccccc1)C(O)c1ccco1 (stereo not given)	none (no result: KAT2A inh, GALK inhibitor)
O=C(O)c1cccc(Cn2c(Cl)c(/C=N/NC(=O)c3ccco3)sc2=O)c1	TrxR1 inh 79.4µM
CCOc1cc2[nH]c(=O)n(Cc3ccc(C(=O)N4CCN(c5ccccc5)CC4)cc3)c(=O)c2cc1OCC	none (no result: Giardia killer, GALK inhibitor)
Cc1ccc(-c2cc(C(=O)NCCN3CCOCC3)c3ccccc3n2)o1	KAT2A inh 13µM, TrxR1 inh inconclusive
COc1ccccc1N=c1c2c([N+](=O)[O-])cc([N+](=O)[O-])cc2n(O)n1-c1ccccc1OC	none (no result: Giardia killer, TrxR1 substrate, TrxR1 inh, Pin1 inh)
CNCC(O)COc1cccc(OC)c1 (stereo not given)	none
O=C(CN1CCN(S(=O)(=O)c2ccc(F)cc2)CC1)c1ccc(O)c(O)c1	none
Cc1c(CC(=O)N2CCN(C(=O)C3COc4ccccc4O3)CC2)c(=O)oc2cc(O)ccc12 (stereo not given)	KAT2A inh 28µM, TrxR1 inh 89µM
Cc1ccc(N2CC(C(=O)Nc3ncc([N+](=O)[O-])s3)CC2=O)cc1 (stereo not given)	Giardia killer -85
Cc1nc2ccc(S(=O)(=O)CCC(=O)Nc3ccc(C(C)C)cc3)cc2s1	none (no result: Giardia killer, GALK inhibitor)
